# NPSR antag = blocks cAMP signaling of the human neuropeptide S receptor | Q6W5P4 | CHO-NPSR cells, cAMP TR-FRET, antagonist mode | Potency, µM (doses to about 38.3 µM), inactives show at the highest dose activity change, negative = inhibition, actives largely listed as inhibitors | 220,000 tested, 1% active; active = well fitted curve in the direction sought with a large enough effect; inconclusive = small, poorly fitted or top-dose-only effect, or another doubt; inactive = no such curve, though single readings can be large; an effect the other way counts as inactive or inconclusive; note: potency is the fitted concentration of half-maximal effect; nearly all actives have a fitted effect of over 50% in size
# Target sequence (Q6W5P4 whole entry, looked up): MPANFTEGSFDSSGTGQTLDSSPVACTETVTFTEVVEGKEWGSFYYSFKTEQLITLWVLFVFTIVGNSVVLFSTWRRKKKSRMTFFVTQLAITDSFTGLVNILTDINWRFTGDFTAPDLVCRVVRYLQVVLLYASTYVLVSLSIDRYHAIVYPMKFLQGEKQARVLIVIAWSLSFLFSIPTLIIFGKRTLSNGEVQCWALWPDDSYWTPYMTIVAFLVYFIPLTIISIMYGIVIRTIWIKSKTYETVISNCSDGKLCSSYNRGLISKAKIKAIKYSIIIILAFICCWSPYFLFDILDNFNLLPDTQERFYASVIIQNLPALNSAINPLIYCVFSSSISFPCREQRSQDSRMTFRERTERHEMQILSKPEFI
# KDM4E inh = blocks human JMJD2E demethylase activity. B2RXH2. JMJD2E catalytic domain, FDH-coupled NADH fluorescence (FDH is formaldehyde dehydrogenase). Potency, µM (doses to about 57.1 µM), inactives show top-dose activity change, negative = inhibition, actives largely listed as inhibitors. 230,000 tested, 1.6% active;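 note: potency is the fitted concentration of half-maximal effect; 0% = wells with enzyme and -100% = buffer wells without enzyme; nearly all actives have a fitted effect of over 50% in size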
# Target sequence (B2RXH2 1-337 limits assumed): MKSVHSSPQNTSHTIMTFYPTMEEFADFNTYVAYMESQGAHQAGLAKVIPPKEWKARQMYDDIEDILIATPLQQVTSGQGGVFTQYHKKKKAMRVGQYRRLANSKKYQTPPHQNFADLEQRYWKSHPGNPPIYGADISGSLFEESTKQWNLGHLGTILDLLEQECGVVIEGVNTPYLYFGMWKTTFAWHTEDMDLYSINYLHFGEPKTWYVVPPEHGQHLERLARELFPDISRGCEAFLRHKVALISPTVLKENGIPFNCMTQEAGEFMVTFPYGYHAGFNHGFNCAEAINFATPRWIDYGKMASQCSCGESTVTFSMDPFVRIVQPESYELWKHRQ
# ALDH1A1 inh = blocks purified human ALDH1A1 activity. P00352. Purified ALDH1A1, NADH fluorescence, propionaldehyde substrate. Potency, µM (top dose mostly 75.3 µM), for the others: at the highest dose activity, negative = inhibition, most hits filed as inhibitors. 220,000 tested, 7.3% active;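 note: potency is the fitted concentration of half-maximal effect; plate controls were no enzyme wells and a reference inhibitor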
# GoLoco inh red = blocks human Gai1 binding to RGS12 GoLoco peptide, red readout; Gai1:RGS12 GoLoco peptide FP, rhodamine, 10 min; Potency, µM (top dose mostly 61.6 µM), for inactives: at the highest dose activity, negative = inhibition, most hits filed as inhibitors; 230,000 tested, 0.44% active; AID 880; active = well fitted inhibition curve with a large enough effect, not every such curve was filed as active; inactive = no such curve, though single readings can be large or run the other way; note: potency is the fitted concentration of half-maximal effect; nearly all actives have a fitted effect of over 30% in size
# FBPA coupling cs = counter-screen for Giardia aldolase inhibitors: coupling enzyme system; coupling enzyme system counterscreen, AmpLite Red fluorescence; activity change, negative = inhibition, % at 58.2 µM, hits read low; 290,000 tested, 0.67% active; in the data active = activity change below about -30%
#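 Coupling enzymes only (glyceraldehyde-3-phosphate) + compound, at 57.5 uM final, 10 min RT; add substrate/coupling/AmpLite Red mix, 20 min RT; fluorescence ex 525/em 598 nm. Actives flag coupling-system interference.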
# Sfp inh = inhibitors of Bacillus subtilis Sfp phosphopantetheinyl transferase; Q9F4F7; Biochemical Sfp PPTase activity, qHTS; Potency, µM, for the others: largest response in the series, negative = inhibition, usual class: inhibitors; 310,000 tested, 3.5% active; AID 1490; active = well fitted curve in the direction sought with a large enough effect; inconclusive = small, poorly fitted or top-dose-only effect, or another doubt; inactive = no such curve, though single readings can be large; an effect the other way counts as inactive or inconclusive;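 note: the enzyme is Sfp with the accession as filed and its product quenches rhodamine fluorescence; potency is the fitted concentration of half-maximal effect; 0% = enzyme reaction without inhibitor and -100% = no enzyme wells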
#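 After 15 min at room temperature with compound, 15 nM Sfp received 5 uM rhodamine-CoA plus 12.5 uM BHQ-2-ybbR (50 mM Hepes pH 7.6, 10 mM MgCl2). Rate came from the fluorescence difference over 30 min, ex 525/em 598 nm.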
# Starred values were filed as active, the others as inactive; ? = inconclusive; . = no result shown; [ ] = remark or other dose. The list is not random: actives were taken first. Their share in the collection is about 8.5%. Unless noted, calls come from the whole dose curve; as a rule, active = well fitted inhibition curve with a large enough effect (not every such curve was filed as active); inconclusive = small, poorly fitted or top-dose-only effect, or another doubt; inactive = no such curve, though single readings can be large or run the other way. Unless noted, % is set by controls: 0 for no effect and ±100 for the full control effect.
SMILES,NPSR antag,KDM4E inh,ALDH1A1 inh,GoLoco inh red,FBPA coupling cs,Sfp inh
C=CCN(C(=O)CSc1nc2[nH]ncc2c(=O)n1-c1ccccc1OC)c1ccccc1,-13%[46.1 µM],-4%,13µM*,21%,1,?
O=C(C[n+]1ccn(CCCNP2(=O)C=C(c3ccccc3)OC(c3ccccc3)=C2)c1)c1cccs1,-20%,3%,14µM*,5%,5,-10%
O=C(NCCc1ccc(Cl)cc1)C1CCN(C(=O)c2sccc2-n2cccc2)CC1,-24%[46.1 µM],2%,0.5µM*,6%,2,-5%
[C-]#[N+]/C(C#N)=C\c1cc(C(C)(C)C)c(O)c(C(C)(C)C)c1,.,29%,-11%,2%,5,45µM*
Oc1ccccc1/C=N/n1c(-c2ccccc2)n[nH]c1=S,.,.,.,.,-1,?
N#C/C(=C\c1ccco1)c1nc2ccccc2s1,-11%,1%,-14%,71%,1,5%
Cc1cccc2sc(NS(=O)(=O)c3ccccc3)nc12,.,.,.,.,.,3%
CC1CC(CC(=O)NNc2nc(-c3ccccc3)cs2)C(=O)O1 (configuration not stated),23%,8%,-4%,-2%,0,-30%
Cc1cc2ccccc2n1CCNC(=O)c1ccc(S(=O)(=O)N2CCCCC2)cc1,9%[46.1 µM],-1%,3.2µM*,-31%,-8,?
CC1(C)CC(=O)C(/C=N/n2c(C(F)(F)F)nc3ccccc3c2=O)=C(O)C1,-9%[46.1 µM],?,25µM*,11%,5,20%
O=C(CSc1ccccc1)N1CCCC(Nc2ccccc2)C1 (configuration not stated),.,.,.,.,-3,6%
CCn1c(=N)n(CC(=O)C23CC4CC(CC(C4)C2)C3)c2ccccc21,-24%[46.1 µM],?,22µM*,4%,-1,-20%
COc1ccc(CN2CCC(C(=O)Nc3ccc(Oc4cccnc4)cc3)CC2)c(C)c1C,.,.,.,.,.,5%
N#Cc1c(-c2cccs2)nc(SCc2ccc(Cl)cc2)[nH]c1=O,?,-4%,6%,10%,26,79µM*
COc1ccc(C)cc1NC(=O)CN1CCCN(S(=O)(=O)c2ccc(Br)cc2)CC1,.,.,.,.,-3,-5%
CN1C(=O)C[C@@H](C(=O)N[C@@H](Cc2cnc[nH]2)C(=O)N2CCC[C@H]2C(N)=O)NC1=O,.,.,.,.,.,-9%
O=C(Nc1ccc2c(c1)OCO2)C(c1ccccc1)N1CCN(C(=O)c2ccco2)CC1 (configuration not stated),-12%[46.1 µM],0%,3µM*,3%,0,7%
COc1ccc(-n2c(CN3CCN(Cc4ccccc4)CC3)nc3ccc([N+](=O)[O-])cc3c2=O)c(OC)c1,-31%,?,20µM*,5%,0,-6%
CCCN1C(=O)/C(=C/c2ccco2)SC1=Nc1ccc(OC)cc1,-34%[46.1 µM],?,13µM*,31%,2,?
CCCCn1c2c(c(=O)n(C)c1=O)C(c1ccc(OC)cc1)N1CCCCCC1=N2 (configuration not stated),-21%[46.1 µM],?,0.14µM*,5%,-1,-4%
COc1ccc(O)cc1,.,.,12%,2%,.,23%
C=CCSc1nc2c(c(=O)[nH]c(=O)n2C)n1CC,1%[46.1 µM],-10%,14µM*,-8%,0,14µM*
Brc1ccc(-c2nc3ccccc3s2)s1,13µM*,?,?,14%,0,-3%
CNC(=O)NC(=S)NC(=O)c1ccccc1Cl,-2%,4%,-5%,-1%,0,-26%
C[C@]1(C(=O)O)C=C[C@@H](Cc2ccccc2)N1C(=O)c1ccccc1,1%,-3%,11%,6%,4,20%
SMILES,NPSR antag,KDM4E inh,ALDH1A1 inh,GoLoco inh red,FBPA coupling cs,Sfp inh
COc1ccc2cc(CN(CCc3ccccc3)Cc3nnnn3CC3CCCO3)c(=O)[nH]c2c1 (configuration not stated),-26%[46.1 µM],?,0.28µM*,1%,-1,-17%
CCOP(=O)(OCC)/C(=N/OC(=O)c1ccccc1C)C(N)=O,9%,11%,3%,6%,4,-1%
Cc1occc1C(=O)N1CCN(c2ccccc2)CC1,8%,0%,5%,1%,2,6%
Cc1ccc(CNC(=O)CSc2c3c(nc4ccc(Cl)cc24)CCCC3)o1,?,-19%,8.9µM*,-5%,1,35µM*
COc1ccc2nc3oc(C(=O)N4CCN(c5cccc(C(F)(F)F)c5)CC4)cc3cc2c1,0%[46.1 µM],?,-12%,0%,-1,?
O=C(/C=C/c1ccc(Cl)cc1)N(Cc1ccccc1)C1CCS(=O)(=O)C1 (configuration not stated),4%,0%,13µM*,-1%,0,-20%
COC(=O)c1sccc1NC(=O)c1cc(-c2cccc(C)c2)nc2ccccc12,-9%[46.1 µM],?,-11%,5%,1,16µM*
Cn1c(/C=N/O)nc2ccccc21,16%,?,.,-3%,-8,-24%
COc1ccc(NC(=O)C/C(C)=N/NC(=O)c2ccncc2)c([N+](=O)[O-])c1,5%,7%,3.5µM*,9%,-1,18%
Cn1c(=O)c2c(SCC(=O)N3CCOCC3)nc(-c3ccccc3Cl)nc2n(C)c1=O,.,.,.,.,.,-1%
COc1ccc(OC)c(S(=O)(=O)Nc2ccc(O)c3ccccc23)c1,-22%[46.1 µM],?,3.5µM*,15%,-58*,20µM*
COC(=O)c1ccc(N)c(N=CC2=C(O)CC(C)(C)CC2=O)c1,0%,?,20µM*,11%,-13,12%
O=C(/C=C/c1ccc(Cl)cc1)N(Cc1cccs1)C1CCS(=O)(=O)C1 (configuration not stated),10%,-2%,.,-5%,1,0%
Cc1cc(=O)[nH]c2ccc(Cl)cc12,-4%[46.1 µM],-3%,10%,-1%,2,-11%
CCOC(=O)C1=C(c2ccccc2)NC(=S)NC1c1cccc([N+](=O)[O-])c1 (configuration not stated),1%[46.1 µM],0%,0.89µM*,.,-2,26%
CCN(CC)CCOC(=O)c1ccc(NC(=O)CCCN2C(=O)/C(=C\c3cccs3)SC2=S)cc1,.,.,.,.,.,50µM*
CCCCn1c2ccc(F)cc2c2nnc(SCCN3CCOCC3)nc21,.,.,.,.,0,56µM*

# Source: PubChem (National Center for Advancing Translational Sciences (NCATS))
